Target: Muscarinic acetylcholine receptor M1 (Rattus norvegicus) (UniProt P08482)
Experiment: rat M1 acetylcholine curve fold-shift by analogs, SAR follow-up, selectivity assay for M4 PAM project, cell-based, ACh fold-shift, calcium mobilization (AID 1932)
Conditions: rM1-expressing cells, ACh CRC fold-shift; series mostly up to 1 µM; ACh response, % max: at the top concentration; call rule not given here

Chain of Muscarinic acetylcholine receptor M1 (Rattus norvegicus) (P08482 whole entry, looked up): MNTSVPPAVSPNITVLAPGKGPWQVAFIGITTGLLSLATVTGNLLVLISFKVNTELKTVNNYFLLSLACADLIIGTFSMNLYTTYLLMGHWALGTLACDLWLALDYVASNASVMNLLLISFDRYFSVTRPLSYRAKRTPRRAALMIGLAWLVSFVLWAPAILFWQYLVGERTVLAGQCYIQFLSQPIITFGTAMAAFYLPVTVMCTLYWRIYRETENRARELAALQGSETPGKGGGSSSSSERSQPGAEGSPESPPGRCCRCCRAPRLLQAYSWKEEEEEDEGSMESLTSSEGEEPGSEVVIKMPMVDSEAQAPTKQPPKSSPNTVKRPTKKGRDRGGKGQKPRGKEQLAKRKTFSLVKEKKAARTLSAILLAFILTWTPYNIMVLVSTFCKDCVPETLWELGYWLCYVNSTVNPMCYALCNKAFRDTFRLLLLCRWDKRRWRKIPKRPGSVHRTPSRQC

ACh response, % max, inactive:
Cc1cc(OCc2ccncc2)nc2sc(C(=O)NCc3cccc(F)c3F)c(N)c12 92.3
Cc1cc(OCc2ccncc2)nc2sc(C(=O)NCc3cc(F)ccc3F)c(N)c12 92.8
COc1ccc(CNC(=O)c2sc3nc(OCc4ccncc4)cc(C)c3c2N)cc1 96.3
Cc1cc(OCCN2CCOCC2)nc2sc(C(=O)NC(C)(C)C)c(N)c12 93.7
